Assay [1] deals with Mitogen-activated protein kinase 7 (Homo sapiens) (UniProt Q13164). The assay is described as follows: Gal4-ERK5 driven luciferase induction – cell-based, HTS, primary screen (AID 1508626;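 active = luciferase signal above three times the same-plate solvent-only control wells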;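 also: luciferase driven by Gal4-ERK5 fusion binding five Gal4 sites before minimal TATA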). The conditions noted are these: HeLa Gal4-ERK5 transactivation, 18 h, at 5 µM, stronger effect = higher value.
A short description of assay [2]: compounds altering viability of human ES cells (AID 493140).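 Also: cells exposed to compounds for four days before counting.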 The conditions noted are these: human embryonic stem cell survival screen; stronger effect = higher value.
Assay [3] in a line: viability loss in pontine glioma line – cell-based, JHH-DIPG-1, MIPE4.0, CellTiter-Glo, qHTS, dose response (AID 1347062; cut-off not given, nearly all actives have AC50 up to about 27 µM;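 as to AC50: cells exposed to compound for two days before readout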). As to conditions: JHH-DIPG-1 viability, CellTiter-Glo ATP luminescence. Background: Cellular ATP, detected with luciferase, serves as a proxy for viable cell number.
Assay [4] in a line: viability loss in pontine glioma line – cell-based, SU-DIPG-XIII, MIPE5.0, CellTiter-Glo, qHTS, dose response (AID 1347064; cut-off not given, nearly all actives have AC50 up to about 23 µM;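 as to AC50: cells exposed to compound for 48 hours before the viability read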). As to conditions: CellTiter-Glo ATP luminescence.
Assay [5] is described as follows: growth inhibition of DIPG cells – cell-based, MIPE4.0 library, CellTiter-Glo luminescence, qHTS (AID 1347066; cut-off not given, nearly all actives have AC50 up to about 30 µM;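 also: cells exposed to compound for 48 hours before readout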). The conditions noted are these: SU-DIPG-VI viability, CellTiter-Glo ATP luminescence.
Assay [6] can be described thus: JHH-DIPG-1 glioma cell viability, MIPE5.0 library, CellTiter-Glo luminescence, qHTS (AID 1347067; cut-off not given, nearly all actives have AC50 up to about 26 µM;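 also: cells exposed to compound for 48 hours before readout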). As to conditions: JHH-DIPG-1 glioma viability, CellTiter-Glo ATP luminescence.
The nature of assay [7]: growth inhibition, single agent or in combination, cell-based, chromothripsis tumors, cisplatin or BGB combos (AID 1671449; in the data active = inhibition above about 80%;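 also: cells exposed for 96 hours; 0% = vehicle DMSO and 100% = killing by high DMSO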). As to conditions: LFS_MB_P medulloblastoma cells.
Assay [8] in a line: growth inhibition, single agent and combos, cell-based, chromothripsis tumors, cisplatin or BGB combos (AID 1671450; in the data active = inhibition above about 80%;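 also: cells exposed to compound for four days; 0% = vehicle DMSO and 100% = cell killing by high DMSO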). The conditions noted are these: HDN33 neuroblastoma cells, stronger effect = higher value.
Assay [9] in a line: growth inhibition, single agents and combos, ICB984, cell-based, cisplatin or BGB combos, synergistic combos for chromothripsis tumors (AID 1671451).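 Also: cells exposed for 96 hours before readout; 0% = vehicle DMSO and 100% = killing by high DMSO.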 The conditions noted are these: ICB984 medulloblastoma cells, drug combinations, stronger effect = higher value.
Assay [10] in a line: growth inhibition, single agents and combos, HTB85, cell-based, BGB or cisplatin IC20 combos, synergistic combos for chromothripsis tumors (AID 1671453; in the data active = inhibition above about 80%;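 also: cells exposed for 96 hours before readout; 0% = vehicle DMSO and 100% = high DMSO killing control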). As to conditions: HTB85 osteosarcoma cells, drug combinations, stronger effect = higher value.
Assay [11] can be described thus: growth inhibition, MDA-MB-436, cell-based, BGB or cisplatin combos, synergistic combos for chromothripsis tumors (AID 1671458).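 Also: cells exposed for 96 hours; 0% = vehicle DMSO and 100% = killing by high DMSO.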 The conditions noted are these: MDA-MB-436 breast carcinoma growth inhibition, drug combinations, stronger effect = higher value.
The nature of assay [12]: BT084 cell growth, single and combined drugs, ICGC_MB145, cisplatin and BGB IC40 combos (AID 1671461; in the data active = inhibition above about 80%;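 also: cells exposed to drugs for 96 hours; 0% = vehicle DMSO and 100% = high DMSO full killing control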). The conditions noted are these: BT084 medulloblastoma cells, drug combinations, stronger effect = higher value.
Assay [13] can be described thus: RCMB18 cell growth, single agent and combined, cisplatin and BGB IC40 combos (AID 1671462; in the data active = inhibition above about 80%;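 also: cells exposed to compound for four days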). As to conditions: RCMB18 medulloblastoma cells, stronger effect = higher value.
A short description of assay [14]: CRL1545 cell growth, single agent and combined, cisplatin and BGB IC20 combos (AID 1671464; in the data active = inhibition above about 80%;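 also: cells exposed to compound for 96 hours before readout; 0% = vehicle DMSO and 100% = high DMSO killing control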). The conditions noted are these: CRL1545 osteosarcoma cells, stronger effect = higher value.
Assay [15] is described as follows: compounds altering circadian rhythm period length – cell-based, LOPAC library, luminescence reporter (AID 2774).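 Also: values are relative to mean of DMSO wells on each plate.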 The conditions noted are these: circadian reporter cells, at 7 µM, actives lie on both sides.
Assay [16] has as its system Hepatitis C virus NS3 helicase. The assay is described as follows: blockers of NS3h binding to ssDNA – biochemical, fluorescence polarization, LOPAC1280 library, primary screen (AID 687035; in the data active = inhibition above about 37%). The conditions noted are these: Purified HCV NS3 helicase, Cy5-dT15 ssDNA binding fluorescence polarization; stronger effect = higher value; concentration not given here. For orientation: Fluorescence polarisation rises when a labelled molecule tumbles more slowly, as on binding a larger partner.

Assay [17] in a line: compounds altering Cy5-DNA-NS3h complex signal – biochemical, LOPAC1280, artefact control for HCV NS3 helicase inhibitor project (AID 687037). The conditions noted are these: Cy5-DNA-NS3h complex fluorescence interference counterscreen. In general terms: A counterscreen serves to expose hits that act by an unwanted route or on another target.
Assay [18] is described as follows: viability loss in pontine glioma line – cell-based, SU-DIPG-XXV, MIPE5.0, CellTiter-Glo, qHTS, dose response (AID 1347065; cut-off not given, nearly all actives have AC50 up to about 26 µM;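 also: cells exposed to compound for 48 hours before ATP readout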). As to conditions: CellTiter-Glo ATP luminescence.
The nature of assay [19]: compounds altering HSF1 focus formation in cells – imaging, Selleck Cancer Library (AID 1347162; in the data active = plate-normalised HSF1 focus index below about 0.46). As to conditions: human cells, HSF1 nuclear foci imaging, at 10 µM; SSMD: measured here: HSF1 foci SSMD mean; cell count: measured here: cell number; plate-normalised HSF1 focus index: stronger effect = lower value.
Assay [20] in a line: blockers of cellular phospholipid synthesis – cell-based, LOPAC library, screen 4, primary screen (AID 1347384). The conditions noted are these: animal cells, phospholipid biosynthesis inhibition screen; at 10 µM.
The mark [21] stands for this setting: measured here: with BGB IC20 combination, at 0.5 µM.
The mark [22] stands for this setting: measured here: with cisplatin IC20 combination, at 0.5 µM.

Structures are written as SMILES. Results filed as inconclusive are left out. Activity calls are given as the source filed them. Unless noted, no rule for the calls is given here.

Mitogen-activated protein kinase 7 (Homo sapiens), sequence (Q13164 whole entry, looked up, the tested form may be a part): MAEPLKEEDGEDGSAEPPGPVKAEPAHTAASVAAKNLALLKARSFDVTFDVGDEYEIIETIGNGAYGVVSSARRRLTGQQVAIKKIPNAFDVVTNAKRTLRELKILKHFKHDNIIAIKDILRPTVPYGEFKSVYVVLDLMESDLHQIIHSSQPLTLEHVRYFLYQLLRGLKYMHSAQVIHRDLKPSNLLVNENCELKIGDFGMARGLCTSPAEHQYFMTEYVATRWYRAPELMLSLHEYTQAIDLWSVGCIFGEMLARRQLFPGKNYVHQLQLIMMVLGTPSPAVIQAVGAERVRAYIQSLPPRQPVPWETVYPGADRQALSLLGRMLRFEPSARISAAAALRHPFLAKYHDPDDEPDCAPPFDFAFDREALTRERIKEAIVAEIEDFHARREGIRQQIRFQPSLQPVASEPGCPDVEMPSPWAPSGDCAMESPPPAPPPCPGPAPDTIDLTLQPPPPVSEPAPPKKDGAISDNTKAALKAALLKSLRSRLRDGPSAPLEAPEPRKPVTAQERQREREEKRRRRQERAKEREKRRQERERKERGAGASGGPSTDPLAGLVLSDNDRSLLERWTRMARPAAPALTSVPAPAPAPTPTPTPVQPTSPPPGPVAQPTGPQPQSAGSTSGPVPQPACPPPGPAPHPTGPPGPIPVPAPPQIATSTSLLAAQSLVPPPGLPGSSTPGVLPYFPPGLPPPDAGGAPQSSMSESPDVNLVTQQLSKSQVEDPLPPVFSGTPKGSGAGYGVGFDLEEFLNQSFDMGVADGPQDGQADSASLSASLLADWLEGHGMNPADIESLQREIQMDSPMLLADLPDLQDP

With `O=C1OC2(c3ccc(O)cc3Oc3cc(O)ccc32)c2ccccc21`, the luciferase signal in assay [1] is 52 AU (inactive).

With `C[C@@]12C(=O)OC(=O)[C@]1(C)C1CCC2O1`, the survival in assay [2] was 0.417 (inactive).

For `CN(C)CCCOc1nn(Cc2ccccc2)c2ccccc12`, in [2], the survival is 9 (inactive). Besides, the luciferase signal in assay [1] was 92 AU (inactive).

Turning to `CC1(C)[C@@H]2CC[C@@]1(C)C(=O)C2`, in assay [1], the luciferase signal is 52 AU (inactive).

In the case of `CCN(CC)CCOc1ccc2c(c1)C(=O)c1cc(OCCN(CC)CC)ccc1-2`, the luciferase signal in assay [1] is 108 AU (inactive).

`CC(C)CCCC(C)N` (stereo not given): the luciferase signal in assay [1] is 56 AU (inactive).

On to `Nc1ncn([C@H]2C[C@H](O)[C@@H](CO)O2)c(=O)n1`, for which the call in assay [3], in [4], in assay [5] and in assay [6] was inactive. The inhibition – broadly, the drop in the measured response relative to a control, in per cent – is 6.06% (inactive) in assay [7] (at 0.5 µM, stronger effect = higher value); -1.4% in [7] (measured here: combination with BGB IC20, at 0.005 µM); -3.75% in [7] (measured here: combination with BGB IC40, at 0.005 µM); -40.3% in assay [7] (measured here: combination with BGB IC40, at 0.05 µM); 19.6% in assay [7] (measured here: combination with cisplatin, at 0.5 µM, stronger effect = higher value); 18% in assay [7] (measured here: combination with cisplatin, at 5 µM, stronger effect = higher value). Further, the inhibition in [8] (BGB combo, at 5 µM) is 50.3%; in assay [8] (at 0.5 µM), 24.3% (inactive); in assay [8] (cisplatin combo, at 5 µM) it was 54.4%; in assay [8] (setting [21]), 30.2%; in [8] (setting [22]), 11.6%; in assay [8] (single agent, at 5 µM) it was 52.1%. Moreover, the inhibition in assay [9] (BGB IC20 combo, at 0.005 µM) was -3.18%; in assay [9] (BGB IC40 combo, at 0.005 µM), -34%; in assay [9] (BGB IC40 combo, at 0.05 µM), -19.3%; in assay [9] (at 0.5 µM) it was -18% (inactive); in assay [9] (cisplatin combo, at 0.05 µM), -23.6%; in assay [9] (cisplatin combo, at 0.5 µM), -14.1%. Further, the inhibition in assay [9] (cisplatin combo, at 5 µM) was -50.9%; in assay [9] (measured here: 5 uM single agent, at 5 µM), -6.92%; in assay [10] (at 0.5 µM), 3.38% (inactive); in assay [10] (measured here: with BGB IC20, at 0.5 µM) it was 2.59%; in assay [10] (measured here: with BGB IC20, at 5 µM) it was 19.3%; in [10] (measured here: with cisplatin IC20, at 0.5 µM) it was -6.21%. For the same compound, the inhibition is 27.4% in [10] (measured here: with cisplatin IC20, at 5 µM); 40.2% in assay [10] (single agent, at 5 µM); 17.4% (inactive) in [11] (at 0.5 µM); 28.5% in [11] (measured here: BGB combination, at 0.5 µM); 26.2% in assay [11] (measured here: BGB combination, at 5 µM); 6.25% in assay [11] (measured here: cisplatin combination, at 0.5 µM). Also, the inhibition in [11] (measured here: cisplatin combination, at 5 µM) is 4.64%; in assay [12] (at 0.5 µM) it was -3.99% (inactive); in [12] (cisplatin combination, at 0.5 µM), -10.2%; in assay [12] (cisplatin combination, at 5 µM), 16.2%; in [12] (measured here: BGB IC40 combination 0.05 uM, at 0.05 µM) it was -0.777%; in assay [12] (single agent, at 5 µM), -11.6%. Besides, the inhibition is -2.53% (inactive) in [13] (at 0.5 µM); -31% in assay [13] (cisplatin combo, at 5 µM); 7.83% in assay [13] (measured here: BGB IC40 combination, at 0.05 µM); -5.57% in [13] (measured here: combination with cisplatin, at 0.5 µM); 7.32% in assay [13] (single agent, at 5 µM); -20.4% (inactive) in assay [14] (at 0.5 µM). In addition, the inhibition in [14] (setting [21]) is -0.059%; in assay [14] (setting [22]), -32.7%; in [14] (single agent, at 0.05 µM), -13.4%; in [14] (single agent, at 5 µM), 5.37%.

In the case of `CC1=C(/C=C/C(C)=C/C=C/C(C)=C/C(=O)Nc2ccc(O)cc2)C(C)(C)CCC1`, the period change in [15] is -0.145 h (inactive). Further, the survival in assay [2] is 116 (inactive). Moreover, in assay [16], the inhibition was -3% (inactive). Further, the fluorescence ratio (interference) in [17] is 1 (inactive). Further, the concentration at half-maximal activity (AC50) (as a rule, the concentration at which the activity in the assay is half-maximal) in assay [3] is 2.7 µM (active); in assay [4], 16.6 µM (active); in assay [18], 14.8 µM (active); in assay [5], 9.59 µM (active); in [6], 20.9 µM (active). The compound further came in with an SSMD in assay [19] of -4.16. Besides, in assay [19], the cell count amounted to 7280. In assay [19], the plate-normalised HSF1 focus index is 0.851 (inactive). Moreover, the outcome in assay [20] was active.

The record behind these values is PubChem BioAssay.
